Assay results as given in PubChem BioAssay AID1159577 (Broad Institute, 2015).
The whole screen tested about 1,300 compounds, of which about 240 (18%) were called active. Inconclusive results (about 8%) are left out. The rule behind the calls is not given here. Not all results are given here. Where a call stands in place of a potency, no number is given. Potency and affinity values are given separately.

assay: toxicity to human hepatoma HepG2 cells – cell-based, cherry-picked samples, cytotoxicity control, dose response (AID 1159577); settings: HepG2 cytotoxicity counterscreen, plate reader; series mostly up to 19.5 µM

| SMILES | outcome |
| --- | --- |
| C[C@@H]1CN([C@H](C)CO)C(=O)c2c(c3ccccc3n2C)-c2ccccc2CO[C@@H]1CN(C)C(=O)[C@H](C)c1ccccc1 | inactive |
| C[C@@H]1CN([C@H](C)CO)C(=O)c2ccccc2-c2ccccc2CO[C@H]1CN(C)C(=O)Nc1cccc(Cl)c1Cl | inactive |
| C[C@H](CO)N1C[C@H](C)[C@H](CN(C)Cc2ccc(Oc3ccccc3)cc2)Oc2c(NC(=O)c3nc4ccccc4s3)cccc2C1=O | inactive |
| C[C@H](CO)N1C[C@H](C)[C@H](CN(C)S(=O)(=O)c2cccs2)Oc2ccc(NC(=O)Cc3cn(C)c4ccccc34)cc2C1=O | inactive |
| COc1ccc(C#Cc2ccc3c(c2)O[C@H](CN(C)S(=O)(=O)c2ccccc2F)[C@@H](C)CN([C@H](C)CO)S3(=O)=O)cc1 | inactive |
| CC(C)(C)[S@@](=O)N1Cc2cc(C(=O)NCCN3CCCC3)nc(-c3cccc(-c4ccc(C#N)cc4)c3)c2[C@H]1CCO | inactive |
| COCC(=O)Nc1ccc2c(c1)C(=O)N(C)C[C@H](OC)[C@H](C)CN(Cc1cc(F)ccc1F)[C@@H](C)CO2 | inactive |
| COc1ccccc1CNC(=O)C[C@H]1C[C@H]2c3cc(NC(=O)Cc4ccncc4)ccc3O[C@H]2[C@H](CO)O1 | inactive |
| C[C@H](CO)N1C[C@H](C)[C@H](CN(C)S(=O)(=O)c2ccc(C(F)(F)F)cc2)OCc2ccccc2-c2c(n(C)c3ccccc23)C1=O | inactive |
| C[C@H]1CN([C@@H](C)CO)C(=O)c2c(c3ccccc3n2C)-c2ccccc2CO[C@@H]1CN(C)C(=O)Cc1ccccc1 | inactive |
| C[C@H]1CN([C@@H](C)CO)C(=O)c2c(c3ccccc3n2C)-c2ccccc2CO[C@@H]1CN(C)Cc1ccc(-c2ccccc2)cc1 | inactive |
| C[C@H]1CN([C@@H](C)CO)C(=O)c2c(c3ccccc3n2C)-c2ccccc2CO[C@@H]1CN(C)C(=O)Nc1cccc(C(F)(F)F)c1 | inactive |
| C[C@@H]1CN([C@@H](C)CO)C(=O)c2c(c3ccccc3n2C)-c2ccccc2CO[C@H]1CN(C)C(=O)Nc1ccccc1C(F)(F)F | inactive |
| C[C@H](CO)N1C[C@H](C)[C@@H](CN(C)Cc2ccc(-c3ccccc3)cc2)OCc2ccccc2-c2c(n(C)c3ccccc23)C1=O | inactive |
| COc1ccc(S(=O)(=O)N2CCC3(CC2)CN(Cc2ccncc2)[C@@H](CO)c2[nH]c4cc(OC)ccc4c23)cc1 | inactive |
| COc1ccccc1NC(=O)Nc1ccc2c(c1)OC[C@@H](C)N(Cc1ccccc1Cl)C[C@@H](C)[C@H](OC)CN(C)C2=O | inactive |
| CCCN(C)C[C@@H]1Oc2cc(C#Cc3cccnc3)ccc2S(=O)(=O)N([C@@H](C)CO)C[C@H]1C | inactive |
| COc1ccc2c3c([nH]c2c1)[C@H](CO)N(Cc1cc(F)ccc1F)CC31CCN(C(=O)C2CCC2)CC1 | inactive |
| C[C@H](CO)N1C[C@H](C)[C@H](CN(C)C(=O)NC2CCCCC2)OCc2ccccc2-c2c(n(C)c3ccccc23)C1=O | inactive |
| CO[C@H]1CN(C)C(=O)c2cc(NC(=O)c3ccccc3F)ccc2OC[C@H](C)N(C(=O)c2ccccc2F)C[C@H]1C | inactive |
| CCC(=O)N1CC2(C1)CN(Cc1cccc(Cl)c1)[C@H](CO)c1c2c2ccc(OC)cc2n1C | inactive |

| SMILES | outcome |
| --- | --- |
| N#C[C@@H]1[C@H](c2ccccc2-c2ccccc2F)[C@H](CO)N1C(=O)C1CCOCC1 | inactive |
| N#C[C@@H]1[C@@H](c2ccccc2C2=CCCC2)[C@@H](CO)N1C(=O)NC1CCCC1 | inactive |
| CC(C)(C)S(=O)N1Cc2cc(C(=O)NCc3ccc(Oc4ccccc4)cc3)nc(-c3cccc(-c4cccc(F)c4)c3)c2[C@@H]1CCO (stereo partly specified) | inactive |
| CN(C)C(=O)c1cccc(-c2cccc(-c3nc(C(=O)NC4CCCCC4)cc4c3[C@@H](CCO)N([S@](=O)C(C)(C)C)C4)c2)c1 | inactive |
| COc1cccc(CNC(=O)c2cc3c(c(-c4cccc(-c5ccncc5)c4)n2)[C@H](CCO)N([S@@](=O)C(C)(C)C)C3)c1 | inactive |
| COc1cccc(-c2cccc(-c3nc(C(=O)NCc4ccc(Oc5ccccc5)cc4)cc4c3[C@@H](CCO)N(S(=O)C(C)(C)C)C4)c2)c1 (stereo partly specified) | inactive |
| C[C@H]1CN([C@@H](C)CO)C(=O)c2c(c3ccccc3n2C)-c2ccccc2CO[C@H]1CN(C)S(=O)(=O)c1ccc(C(F)(F)F)cc1 | inactive |
| COCC(=O)N1[C@H](C#N)[C@@H](c2ccccc2-c2ccccc2)[C@H]1CO | inactive |
| COc1ccc2c3c(n(C)c2c1)[C@@H](CO)N(C(=O)c1ccc(F)cc1)CC31CN(C(=O)Nc2ccc(F)cc2)C1 | inactive |
| COc1ccc(C#Cc2ccc3c(c2)O[C@@H](CN(C)C(=O)Nc2cccc(OC)c2)[C@@H](C)CN([C@H](C)CO)S3(=O)=O)cc1 | inactive |
| O=C(c1ccccn1)N1CC2(C1)[C@@H](c1ccccc1)[C@H](CO)N2Cc1ccc(Cl)cc1 | inactive |
| COc1ccc(C#Cc2ccc([C@H]3[C@H]4CN(C(=O)c5ccc(F)cc5)CC(=O)N4[C@H]3CO)cc2)cc1 | inactive |
| C[C@H](CO)N1C[C@H](C)[C@@H](CN(C)C(=O)Nc2ccc(F)cc2)OCc2ccccc2-c2c(n(C)c3ccccc23)C1=O | inactive |
| COc1ccc2c3c([nH]c2c1)[C@@H](CO)N(C(=O)c1cccc(F)c1)CC31CCN(C(=O)c2ccccc2)CC1 | inactive |
| COc1ccc2c3c([nH]c2c1)[C@@H](CO)N(C(=O)Cc1ccccc1)CC31CCN(C(=O)Cc2ccccc2)CC1 | inactive |
| CCC(=O)N1CC2(CCN(C(=O)Nc3ccccc3F)CC2)c2c([nH]c3cc(OC)ccc23)[C@H]1CO | inactive |
| CCC(=O)N1CC2(C1)CN(C(=O)Nc1ccccc1F)[C@H](CO)c1[nH]c3cc(OC)ccc3c12 | inactive |
| COc1cccc(-c2ccc3c(c2)[C@@H]2[C@@H](CCN2C(=O)C2CCCC2)[C@H](CO)N3)c1 | inactive |
| CN(C)c1ccc2c(c1)[C@@H]1C[C@@H](CC(=O)N3CCc4ccccc4C3)O[C@@H](CO)[C@@H]1O2 | inactive |
| O=C(c1ccc(F)cc1)N1CC(=O)N2[C@H](CO)[C@H](c3ccc(C#Cc4ccc(F)cc4)cc3)[C@H]2C1 | inactive |
